Screening results deposited in PubChem by several laboratories.
The list is not random: actives were taken first. Their share in the collection is about 0.93%.
Jurkat NFkB inh – inhibitors of the PMA/ionomycin-induced NF-kB reporter in Jurkat cells; PMA/ionomycin-induced NF-kB luciferase reporter, luminescence; inhibition, % at 4 µM; 330,000 tested, 0.53% active; in the data active = inhibition above about 50%
HIF act – HIF pathway transcriptional activation | U2OS HRE-luciferase reporter, luminescence; normalized: DMSO 0%, desferrioxamine 100% | activation, % at 7.5 µM (by protocol) | 300,000 tested, 0.32% active;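 active = mean activation of at least 10% of the iron chelator positive control signal, with at least half of replicates also reaching 10%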
CFTR F508del cor – CFTR F508del correction in bronchial cells; CFBE cells, YFP halide quenching; stimulated with forskolin plus potentiator P3; % fluorescence drop versus neutral controls; activity (quench increase), % at 7.58 µM; 350,000 tested, 0.36% active;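 active = mean added fluorescence quench of at least 8% versus neutral control, with both replicates also reaching 8%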;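 note: cells transiently co-express mutant CFTR-F508del with the halide-sensitive YFP; corrector assay measuring rescue of mutant channel to the surface after 24 h compound exposure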
697 NFkB inh – inhibitors of the PMA/ionomycin-induced NF-kB reporter in 697 B cells; 697 B-cell NF-kB luciferase reporter, 16 h; inhibition, % at 4 µM; 330,000 tested, 0.33% active; AID 435022; in the data active = inhibition above about 35%
Jurkat NFkB conf – inhibitors of the PMA/ionomycin-induced NF-kB reporter in Jurkat cells, retest; shares compounds with Jurkat NFkB inh; Jurkat NF-kB luciferase, 16 h; inhibition, % at 4 µM; 2,700 tested, 27% active; AID 435020;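 active = inhibition reaching about 45% at 4 µM in either replicate, limit read from the data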;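 note: plate controls were PMA/ionomycin stimulated DMSO wells for no effect and unstimulated DMSO wells for full effect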
Starred values were filed as active, the others as inactive; · = no result given.

SMILES	Jurkat NFkB inh	HIF act	CFTR F508del cor	697 NFkB inh	Jurkat NFkB conf
CCCC(=O)Nc1ccc2nn(-c3ccc(OC)cc3)nc2c1	-130	2	0	-190	·
COc1ccc(C(=O)Nc2nc3cc4c(cc3s2)OCO4)c(OC)c1	-174	-8	-3	-179	-83
Cc1nc2ccc(C(=O)N3c4ccccc4CC3C)cc2s1 (stereo not drawn)	55*	-1	2	-75	14
CC1Cc2ccccc2N1C(=O)c1cccnc1 (stereo not drawn)	15	0	·	23	·
CC1CCN(c2ccc([N+](=O)[O-])cn2)CC1	-35	-3	·	-16	·
CCOc1ccc(/C=N/NC(=O)c2[nH]c3ccc(C)cc3c2C)cc1	-3	-12	2	-3	·
COc1ccc(NC(=O)N[C@@H]2C=C[C@H](CC(=O)NC3CCC3)O[C@H]2CO)cc1	·	·	-2	·	·
COc1cccc(N2CCN(c3ccc([N+](=O)[O-])cn3)CC2)c1	64*	0	-1	-11	19
Cc1c(C)c(C)c(C(=O)C2CCN(c3ccc([N+](=O)[O-])cn3)CC2)c(C)c1C	73*	0	-2	-6	12
O=[N+]([O-])c1ccc(N2CCN(c3ccccc3)CC2)nc1	20	-18	-1	2	·
COc1ccc2[nH]c(=O)c(CN(Cc3cccs3)S(=O)(=O)c3c(C)ccc4nsnc34)cc2c1	57*	-1	·	-51	27
Cc1ccc(O)c(NC(=O)c2cc(-c3ccccc3)on2)c1	86*	6	3	-25	38
C[C@@H]1CN([C@@H](C)CO)C(=O)c2cc(NC(=O)Cc3ccccc3)ccc2O[C@@H](C)CCCCO[C@H]1CN(C)CC1CCCCC1	·	·	-2	·	·
COc1cccc(NC(=O)c2cc3ccccc3o/c2=N\O)c1	-159	-2	2	-129	-130
COc1ccc2nc(NC(=O)c3cc(C)oc3C)sc2c1	-69	3	·	-21	·
CC(C)NC(=O)NC(=O)COc1ccc(Br)cc1Br	-205	3	·	-206	-94
CCOC(=O)c1ccccc1NS(=O)(=O)c1ccc(OCC)cc1	62*	0	·	-88	42
Cc1cccc(NC(=O)c2cc3ccccc3oc2=O)c1	-154	4	2	-138	-97
Cc1c(C(=O)N/N=C/c2ccc(Cl)cc2)[nH]c2ccc(Cl)cc12	52*	0	3	23	51*
Cc1ccc(-n2[nH]c(=O)c(-c3ccccn3)c2C)cc1	58*	-2	-3	-25	26
COc1cccc(NC(=O)c2cnn(-c3ccccc3)c2C)c1	-169	-2	1	-187	-82
N#C[C@H]1[C@@H](c2ccccc2-c2cccc(F)c2)[C@H](CO)N1C(=O)C1CC1	·	·	0	·	·
COc1ccc2oc(=O)c(C(=O)Nc3cccc(C)c3)cc2c1	-89	1	1	-101	·
Cc1ccc(C(=O)NC2CCCC2)s1	9	1	-4	-10	·
O=C(N/N=C/c1ccc(O)cc1)c1[nH]c2ccc(Br)cc2c1-c1ccccc1	60*	0	10.0*	-3	31
SMILES	Jurkat NFkB inh	HIF act	CFTR F508del cor	697 NFkB inh	Jurkat NFkB conf
Cc1cc(CN(C)C(=O)CC2C(=O)NCCN2Cc2ccc(-c3ccccc3)cc2)on1 (stereo not drawn)	-5	0	3	8	·
Cc1nc2ccccc2c2c1CC(C(C)(Cl)Br)O2 (stereo not drawn)	56*	0	3	-45	56*
COc1ccc(N(Cc2cc3cc(OC)ccc3[nH]c2=O)S(=O)(=O)c2ccc(NC(C)=O)cc2)cc1	69*	-1	2	-2	21
CCCC#Cc1ccc2c(c1)O[C@H](CN(C)C(=O)c1ccccc1)[C@@H](C)CN([C@@H](C)CO)S2(=O)=O	·	·	-2	·	·
C[C@H]1CN([C@@H](C)CO)C(=O)c2cc(-c3ccncc3)cnc2O[C@@H]1CN(C)S(=O)(=O)c1ccc(F)cc1	·	·	2	·	·
O=C1O[C@H](c2ccccc2)[C@H](c2ccccc2)N2[C@H]1[C@@H](C(=O)N1CCCCCCC1)[C@]1(C(=O)Nc3ccc(C#CC4=CCCCC4)cc31)[C@H]2c1ccc(O)cc1	·	·	-3	·	·
C[C@@H]1CN([C@@H](C)CO)C(=O)c2cc(C#C[C@@H](C)O)cnc2O[C@H]1CN(C)C(=O)Nc1ccc(C(F)(F)F)cc1	·	·	-1	·	·
CCCc1cc(C(=O)Nc2cc(C)ccc2O)no1	92*	3	-3	32	61*
Cc1ccc2nc(C)c3c(c2c1)OC(C(C)(Cl)Br)C3 (stereo not drawn)	18	0	1	-42	·
CC(C)CC#Cc1ccc2c(c1)O[C@H](CN(C)C(=O)C1CCCCC1)[C@@H](C)CN([C@@H](C)CO)S2(=O)=O	·	·	2	·	·
CCC[C@H]1NC(=O)[C@H](C)N(C)C(=O)C(C)(C)C(=O)C(C)NC(=O)[C@H](Cc2ccc(OC)cc2)N(C)C(=O)[C@H](C(C)C)N(C)C(=O)CNC(=O)[C@H](CC(C)C)N(C)C(=O)CNC(=O)[C@H]([C@@H](C)CC)OC(=O)[C@H]1C (stereo partly drawn)	82*	·	·	-28	42
CC(C)CC(=O)Nc1ccc2nn(-c3ccccc3)nc2c1	-183	2	·	-158	-112
Cc1ccc(C(=O)NC2CCC(C)CC2)s1 (stereo not drawn)	-164	3	-3	-157	-66
CN(C)CC#Cc1ccc([C@H]2[C@@H](CO)N3CCCCN(C(=O)C4CC4)C[C@H]23)cc1	·	·	-2	·	·
Cc1nn(C)c(C)c1CN(Cc1nc(CCC(C)C)no1)C(C)C	53*	0	-2	9	51*
O=C(COc1ccc2c(-c3ccccc3)cc(=O)oc2c1)Nc1cccnc1	50*	0	0	-48	48*
CN1c2ccc(-c3ccccc3)cc2[C@H]2[C@H](CCN2C(=O)c2ccncc2)[C@@H]1CO	·	·	0	·	·
O=C(Nc1nc2ccc(S(=O)(=O)N3CCCC3)cc2s1)C1CCCCC1	62*	-1	·	-20	58*
CN1C(=O)c2cc(NC(=O)c3ccc(F)cc3)ccc2OC[C@@H]2O[C@H](CC(=O)O)CC[C@H]21	·	·	1	·	·
COc1ccc(CC2C(=O)NC(C)C(=O)N(C)C3Cc4ccc(cc4)Oc4cc(ccc4O)CC(C(=O)NC(C)C(=O)NC(C)C(=O)N2C)N(C)C3=O)cc1 (stereo not drawn)	·	·	0	·	·
CC(C)CCc1noc(CN(C)CCC2CCOCC2)n1	-3	0	1	17	·
O=C(Nc1cc(Br)ccc1O)c1cc(-c2ccccc2)on1	-32	4	0	-181	·
CN(C)Cc1ccc(-c2nc3cccc4c3n2CCNC4=O)cc1	57*	2	-2	-11	7
O=C(Nc1nc2cc3c(cc2s1)OCO3)C1CCCCC1	-166	2	0	-203	-97
COC(=O)c1ccc(-c2ccc(Cl)cc2)nc1C	-172	1	·	-181	-95
O=C(c1cccnc1)N1CCCCN2[C@H](CO)[C@H](c3ccc(C#Cc4ccccc4)cc3)[C@@H]2C1	·	·	1	·	·
CC(C)c1ccc2nc(NC(=O)C3CC3)sc2c1	-159	0	3	-154	-86
